An excerpt weighted towards active compounds, which were near 22% of everything screened.
Cycloheximide cs = Cycloheximide Counterscreen for Small Molecule Inhibitors of Shiga Toxin | AID 2314, 2010 | cell reporter, cycloheximide protein synthesis inhibition counterscreen | 300,000 tested, 12% active | max response, %; in the data active = max response mostly above about 13%, no sharp cut-off; inactive = mostly below about 14%; note: read at 38.3 µM for the half of the compounds with a filed dose; 0% is about no effect
Shiga toxin inh = A qHTS for Small Molecule Inhibitors of Shiga Toxin; Vero cells, Shiga toxin protein synthesis inhibition reporter; AID 2315, 2010; inhibition, % at 38.7 µM; 290,000 tested, 9.2% active; in the data active = inhibition mostly above about 28%, no sharp cut-off; inactive = mostly below about 43%; note: 0% is about no effect
LmPK inhibitor = qHTS Assay for Inhibitors of Leishmania Mexicana Pyruvate Kinase (LmPK) | purified LmPK, Kinase-Glo ATP luminescence, 1 h | Potency, µM (titrated, usually from 57.5 µM), for the others: top-dose activity change, negative = inhibition, usual class: inhibitors | 290,000 tested, 0.37% active; note: potency is the fitted concentration of half-maximal effect; % is set by controls: 0 for no effect and ±100 for the full control effect
Target sequence (Q27686 whole entry, looked up): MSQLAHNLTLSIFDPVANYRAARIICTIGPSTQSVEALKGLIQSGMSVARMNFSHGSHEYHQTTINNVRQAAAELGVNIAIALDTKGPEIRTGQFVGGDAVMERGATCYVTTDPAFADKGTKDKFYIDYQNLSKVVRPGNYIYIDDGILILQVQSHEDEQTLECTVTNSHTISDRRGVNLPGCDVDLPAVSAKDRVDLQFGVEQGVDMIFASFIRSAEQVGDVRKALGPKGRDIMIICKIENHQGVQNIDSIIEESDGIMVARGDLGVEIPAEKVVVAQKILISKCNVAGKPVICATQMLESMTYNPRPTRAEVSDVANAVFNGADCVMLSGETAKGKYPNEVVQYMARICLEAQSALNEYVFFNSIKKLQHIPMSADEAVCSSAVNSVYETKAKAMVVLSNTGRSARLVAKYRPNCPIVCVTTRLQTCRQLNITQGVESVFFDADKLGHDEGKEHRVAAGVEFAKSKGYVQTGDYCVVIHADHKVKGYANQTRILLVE
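qHTS format; LmPK 0.1 nM; substrates PEP 0.5 mM and ADP 0.1 mM. One-hour room-temperature incubation, then coupled luciferase luminescence; 0.5 nM enzyme wells mark activation.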
Pf growth 48h = Primary qHTS for delayed death inhibitors of the malarial parasite plastid, 48 hour incubation. P. falciparum luciferase growth in erythrocytes, 48 h. Potency, µM (highest dose often 28.7 µM), without a hit: at the top dose activity change, negative = inhibition, most hits filed as inhibitors. 310,000 tested, 5.9% active. AID 504832, 2011; note: potency is the fitted concentration of half-maximal effect; % is set by controls: 0 for no effect and ±100 for the full control effect
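First compound was added to culture medium, then infected red cells at 0.1% parasitemia and 2% hematocrit (final). After incubation at 37 C under 5% CO2, luciferase detection reagent was dispensed and light output recorded.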
Pf growth 96h = Primary qHTS for delayed death inhibitors of the malarial parasite plastid, 96 hour incubation; P. falciparum luciferase reporter growth, 96 h; 320,000 tested, 6.9% active; AID 504834, 2011; Potency, µM (doses to about 28.7 µM), for the others: top-dose activity change, negative = inhibition, most hits filed as inhibitors; note: potency is the fitted concentration of half-maximal effect; % is set by controls: 0 for no effect and ±100 for the full control effect
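Cell-based qHTS: luciferase-tagged P. falciparum in erythrocytes (2% hematocrit, 0.05% parasitemia final) incubated with compounds for 96 hours, 37 C, 5% CO2; luciferase detection reagent then added and luminescence measured.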
* hit, by the source's call; ? = inconclusive; / = no result given; [ ] = remark or other dose. Unless noted, calls come from the whole dose curve; as a rule, active = well fitted inhibition curve with a large enough effect; inconclusive = small, poorly fitted or top-dose-only effect, or another doubt; inactive = no such curve, though single readings can be large or run the other way.

SMILES	Cycloheximide cs	Shiga toxin inh	LmPK inhibitor	Pf growth 48h	Pf growth 96h
O=C(c1ccc(S(=O)(=O)N2CCOCC2)cc1)N(c1ccccc1)C1C=CS(=O)(=O)C1 (configuration not stated)	-3	5	0%	0%	?
CCN1C(=O)N(CC)C(O)(c2ccccc2)C1(O)c1ccccc1 (configuration not stated)	0	-6	7%	17%	/
Clc1ccc(CCNc2nc3ccccc3s2)cc1	10	25	1%	59%	44%
CSCC[C@@H](C(=O)NCCCCCCCCCCC(=O)N1CCN(C(=O)OC(C)(C)C)CC1)n1cc(CCO)nn1	/	/	/	5.2µM*	1.9µM*
NC(=O)NCc1ccccc1Cl	-3	-6	-7%	24%	21%
COc1ccc(OC)c(NC(=O)c2ccc(-c3cccs3)cc2)c1	15	24	6%	18%	12%
COc1ccc(Cn2c(/C=C/c3ccccc3)nc3ccccc32)cc1	65*	82*	-29%	5%	-113%
CCCCNC(=O)c1ccc2nc(-c3ccco3)c(-c3ccco3)nc2c1	-2	15	3%	-13%	13%
CCOC(=O)c1cnc(SCC(=O)Nc2ccc(N3CCOCC3)cc2)nc1N	-3	-3	-7%	/	6%
Cc1nnc(NC2=NCCC2)o1	12	10	5%	-1%	29%
Oc1[nH]c2ccccc2c1N=Nc1ccc(F)cc1	21*	66*	-12%	127%	?
COC(=O)c1ccc(CSc2ncn[nH]2)o1	-8	-5	1%	-15%	?
CCC(=O)N1c2ccc(S(=O)(=O)CCC(=O)N3CCN(c4ccccc4F)CC3)cc2CC1C (configuration not stated)	-1	-3	2%	-11%	?
O=C1N/C(=N\N=C\c2cccs2)SC1Cc1ccc(Cl)cc1 (configuration not stated)	-6	-7	1%	?	0.74µM*
CCOC(=O)CN(C(=O)CSc1nnc(COc2ccc(OC)cc2)n1C)c1ccccc1	-9	15	-1%	?	12µM*
O=C(Nc1cccn(Cc2ccc(F)cc2)c1=O)NC1CCCCC1	-3	18	1%	?	?
O=C(/C=C/c1ccco1)NCc1ccc(F)cc1	19*	20	10%	55%	?
O=C1CN(C(=O)COC(=O)c2ccccc2NC(=O)c2ccco2)c2ccccc2N1	-1	-7	4%	-10%	13µM*
Cc1ccc(N2CC(C(=O)N3CCC(C(=O)Nc4nnc(C(C)(C)C)s4)CC3)CC2=O)cc1 (configuration not stated)	-6	-7	-3%	?	45%
COc1cccc(-n2c(C)nc3ccccc3c2=O)c1	0	5	4%	47%	/
Cc1ccc(-n2c(C)cc(C(=O)OCC(=O)N(CC(C)C)C3CCS(=O)(=O)C3)c2C)cc1 (configuration not stated)	2	10	4%	-91%	58%
CC(=O)C1=C(O)C=C(c2ccco2)CC1c1ccco1 (configuration not stated)	-2	-5	5%	8%	/
CNCC(=O)NC(CCCN=C(N)N)C(=O)NC(C(=O)NC(Cc1ccc(O)cc1)C(=O)NC(C(=O)NC(Cc1cnc[nH]1)C(=O)N1CCCC1C(=O)NC(C)C(=O)O)C(C)C)C(C)C (configuration not stated)	/	/	/	-3%	4%
COc1cccc(CC(=O)OCC(=O)N(C)CC(=O)Nc2ccc(F)cc2)c1	/	/	/	26%	73%
O=C(NC(=S)Nc1ccccc1Br)c1ccc2c(c1)OCO2	31*	60*	6%	101%	-10%
SMILES	Cycloheximide cs	Shiga toxin inh	LmPK inhibitor	Pf growth 48h	Pf growth 96h
COC(=O)[C@H](Cc1c[nH]c2ccccc12)NC(=O)NCc1ccc(OC)c(OC)c1	-1	21	-6%	-11%	1%
Cc1ccc(Cl)c(OCCN2CCc3ccccc3C2)c1	-3	6	-4%	-2%	?
CCCCc1ccc(NC(=O)CC(C)=O)cc1	0	43	-9%	?	?
CN1/C(=C\C(=O)CSc2nnc(NCc3ccccc3)s2)C(C)(C)c2ccccc21	-1	-4	2%	7.4µM*	6.6µM*
CNc1oc(-c2cccc3ccccc23)nc1C#N	5	64	3%	44%	16%
Cc1cccc(-c2nc(C#N)c(NC3CCCCC3)o2)c1	50*	168*	-2%	64%	4.7µM*
O=C(Nc1ccc2c(c1)OCCO2)c1cccc(C(=O)Nc2ccc3c(c2)OCCO3)c1	34*	37*	3%	49%	15%
COc1ccc2c(c1)O/C(=C\c1ccco1)C2=O	30*	38	-8%	126%	114%
O=C(CSc1nnc(-c2ccccc2)c(-c2ccccc2)n1)NC1CCS(=O)(=O)C1 (configuration not stated)	-3	7	-4%	60%	-10%
O=C(NCC1CCCO1)c1cc(-c2ccccc2)on1 (configuration not stated)	40*	129*	-11%	203%	26%
Cc1nc(SCC(=O)NC2CCCC2)c2c(C)c(C)sc2n1	-4	15	6%	?	-11%
COc1ccc(/C=C/c2nc3ccccc3c(=O)o2)cc1	-6	-4	-14%	166%	178%
Cc1nnc(NC(=O)C2CCCO2)s1 (configuration not stated)	4	6	4%	26%	/
Cc1c(Cl)ccc2sc(NC(=O)c3ccco3)nc12	67*	83*	-3%	195%	206%
Cc1[nH]c2ccccc2c1SCCNC(=O)c1ccc(S(=O)(=O)N2CCCC2)cc1	-6	-10	0%	?	13µM*
O=C(c1cccc2ccccc12)N1CCN(Cc2ccccc2F)CC1	0	-4	-1%	0%	?
COc1ccc(NC(=O)CSCc2ccccc2C)cc1	54*	65*	-5%	53%	177%
O=S(=O)(NCC(c1cccs1)N1CCc2ccccc2C1)c1ccccc1 (configuration not stated)	/	/	/	?	-10%
Cc1[nH]c2ccccc2c1CCN(Cc1cccnc1)C(=S)NC(C)(C)C	-2	-8	3%	11%[0.00184 µM]	13µM*
O=C1CCC(=O)N1c1cccc(-c2nc3ccccc3o2)c1	7	43	4%	/	?
Cc1sc(NC(=O)c2ccco2)c(C(c2cccnc2)N2CCN(C)CC2)c1C (configuration not stated)	-1	-10	6%	?	?
COc1ccc(OCC(=O)NC(=S)N2CCCc3ccccc32)cc1	35*	152*	3%	?	/

Bioassay records as filed in PubChem.
